Screens as filed in PubChem BioAssay.
Most compounds without a hit are left out; they make up all but 5% or so of the library.
SENP8 block-1 – inhibitors of human SENP8 protease; Q96LD8; purified SENP8, Z-RLRGG-aminoluciferin cleavage, luminescence; inhibition, % at 10 µM; actives 1.2% (n = 330,000); in the data active means inhibition above about 50%
Target sequence (Q96LD8 whole entry, looked up): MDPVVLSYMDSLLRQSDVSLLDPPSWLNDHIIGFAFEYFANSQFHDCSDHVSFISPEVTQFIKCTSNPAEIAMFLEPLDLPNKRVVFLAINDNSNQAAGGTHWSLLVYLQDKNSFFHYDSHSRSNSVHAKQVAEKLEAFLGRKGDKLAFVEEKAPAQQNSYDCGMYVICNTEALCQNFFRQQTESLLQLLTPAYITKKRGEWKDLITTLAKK
SENP8 block-2 – inhibitors of human SENP8 protease; inhibition, % at 20 µM; actives 0.64% (n = 360,000); recombinant SENP8, Nedd8 substrate fluorescence; Q96LD8; in the data active means inhibition mostly above about 40%, no sharp cut-off; inactive means mostly below about 27%
SENP6 inh – blocks the human protease SENP6. Q9GZR1. Recombinant SENP6 catalytic domain, aminoluciferin luminescence. inhibition, % at 10 µM. actives 1.8% (n = 330,000). AID 2599;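 active means inhibition above about 50% at the single tested dose, limit read from the data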;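 further: plate controls were DMSO wells with enzyme for no effect and DMSO wells lacking enzyme for full effect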
EBI2 block – blocks human EBI2 receptor beta-arrestin signaling; P32249; EBI2 beta-arrestin recruitment, luminescence, 7a,25-OHC stimulated; inhibition, % at 5 µM; actives 0.81% (n = 360,000); AID 651636; in the data active means inhibition above about 38%;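 further: enzyme fragment complementation signal reports receptor beta-arrestin coupling in cells; 0% = agonist plus DMSO wells and 100% = wells without agonist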
SENP7 inh – SENP7 protease inhibition. Q9BQF6. recombinant SENP7, Z-RLRGG-aminoluciferin luminescence, 40 min. inhibition, % at 5 µM. actives 1.5% (n = 330,000);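 active means inhibition above about 50% at the single test dose, limit read from the data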;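 further: plate controls were DMSO with enzyme for no effect and no enzyme buffer wells for full effect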
AHR activator – human AHR activation; AHR-responsive luciferase reporter cells, luminescence; activation, % at 5 µM; actives 2.5% (n = 320,000); AID 2796; in the data active means activation above about 47%;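 further: 0% = vehicle wells and 100% = reference agonist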
Starred values were filed as active, the others as inactive; i = inactive; / = no result shown.

SMILES	SENP8 block-1	SENP8 block-2	SENP6 inh	EBI2 block	SENP7 inh	AHR activator
CCc1ccc2[nH]c(O)c(N=Nc3nc(-c4ccccc4)cs3)c2c1	-1	34	-1	11	8	63*
COc1ccccc1C(=O)NNC(=O)c1ccccc1Br	1	2	-22	-6	12	37
Cc1nc(N)sc1N=Nc1ccc(Br)cc1	5	26	18	7	18	146*
COCCn1nnnc1CN(Cc1ccco1)Cc1cc2cc3c(cc2[nH]c1=O)OCO3	0	-271	-11	-5	-8	72*
NC(=O)CSc1nc2ccccc2c(=O)n1CCc1ccccc1	-10	7	13	-4	13	75*
Cc1cccc(-n2cc(-c3ccc([N+](=O)[O-])cc3)[nH]c2=S)c1	12	12	34	-4	13	25
C#CCSc1nc(-c2ccccc2)cc(C(F)(F)F)c1C#N	-11	-139	-21	11	-7	64*
Cc1cc(C)cc(NC(=O)CSc2nnnn2-c2cccnc2)c1	8	7	-1	7	5	19
Cc1ccc(C(=O)N(Nc2nc3ccccc3s2)C(=O)c2ccc(C)cc2)cc1	-1	8	-5	9	4	9
O=C(CSc1nnc2c3ccccc3c3ccccc3c2n1)Nc1ccccc1F	6	35	5	11	21	68*
COc1cccc(CC2(CO)CCN(Cc3cccn3-c3cccnc3)CC2)c1	1	-1	0	-1	-5	8
O=[N+]([O-])c1ccc(S(=O)(=O)NN=CCCc2ccccc2)cc1	/	24	/	3	/	/
O=C(N/N=C/c1cccc([N+](=O)[O-])c1)c1cc(-c2ccc3c4c(cccc24)CC3)n[nH]1	-4	-36	2	-3	-5	51*
C[C@@H]1OC(Nc2ccc(N=Nc3ccccc3)cc2)[C@H](O)[C@H](O)[C@H]1O (stereo partly specified)	-3	40*	-1	6	2	-4
c1ccc2sc(NCC3CCCO3)nc2c1 (stereo unspecified)	0	10	2	2	13	18
CC1(C(=O)NS(=O)(=O)c2cccc(C#N)c2)CCN1C(=O)CCc1ccccc1 (stereo unspecified)	/	10	/	-9	/	/
COc1ccc(C(=O)N/N=C/c2sc(N3CCOCC3)nc2-c2ccccc2)cc1OC	8	-456	-2	-9	5	5
O=C(CCCNC(=O)c1ccc(Cl)cc1)Nc1ccc(Br)cc1	1	2	-6	23	2	71*
COc1cc(C(=O)OCc2ccc(C)cc2)cc(NC(=O)c2cccs2)c1OC	-1	-35	-13	15	3	58*
CCOC(=O)N/N=C\C=C\c1ccc2c(c1)OCO2	-12	-64	-9	-2	18	49*
CCOC(=O)c1sc(N/N=C/c2cccc(C)c2)nc1C	-17	i	-22	29	-10	98*
CCS(=O)(=O)c1ccc2oc(SCC(=O)N3CCCCC3)nc2c1	2	27	14	-4	-4	2
c1ccc2c(Nc3ccc(N4CCOCC4)cc3)nc(N3CCOCC3)nc2c1	-4	-18	-10	13	-16	72*
CC(C)CC(=O)NC(Nc1ccc([N+](=O)[O-])cc1)C(Cl)(Cl)Cl (stereo unspecified)	4	14	4	6	-7	1
CCc1nc(SCC(=O)NC2CC2)c2c(C)c(C)sc2n1	1	9	10	1	12	52*
SMILES	SENP8 block-1	SENP8 block-2	SENP6 inh	EBI2 block	SENP7 inh	AHR activator
Cc1ccc(-c2csc(N(CC3CCCO3)C(=O)c3ccco3)n2)cc1 (stereo unspecified)	3	18	0	24	4	51*
CC(C)C1Oc2ccccc2N(CC(=O)NC2CCCCC2)C1=O (stereo unspecified)	3	12	-6	13	3	-1
O=C(NC(=O)c1ccccc1)Nc1ccccn1	94*	3	99*	-9	100*	23
CCOC(=O)C1=CCN(S(=O)(=O)c2ccc(Cl)cc2)C1c1cccc(C)c1 (stereo unspecified)	/	24	/	19	/	/
CCn1c(CC(=O)Nc2ccc(F)cc2)nnc1SCC(=O)N1CCOCC1	0	12	-5	-10	0	-1
CC1(C(=O)NS(=O)(=O)C2CC2)CCN(C(=O)c2cc3ccccc3s2)C1 (stereo unspecified)	/	5	/	-20	/	/
CC1(C(=O)NS(=O)(=O)c2ccc(Cl)s2)CCN1C(=O)c1ccccc1CCc1ccccc1 (stereo unspecified)	/	12	/	-4	/	/
